Assay results taken from the supplement of paper PMC6555819.

Columns and labels:
Experiment in all cases: PBM binding z-score (relative to random genomic background probes); higher = stronger binding; sequences stand for … in GC…GCGATTGACAGCGTAGAATGAAGG
[1] = tested on: PPARg:RXRa DBDmut IVT, anti-RXR (DBD mutation: RXRa K156A/R161A, NR concentration 270 nM, RXRa partner concentration 90 nM)
Procedure, shortened: (§1)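 Binding buffer was PBS pH 7.4 with 2% milk, 0.02% Triton X-100, 1 mM DTT, 0.2 mg/mL BSA and 0.4 mg/ml salmon testes DNA. In it, ligand-free nuclear receptor dimers were incubated 1 h on custom Agilent 4×180K protein-binding microarrays carrying double-stranded probes. Antibodies against each partner (one per run) detected binding, and z-scores were calculated against random background probes after regression normalization of scanned fluorescence.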

[2] = tested on: PPARg:RXRa IVT, anti-PPARg (NR concentration 270 nM, RXRa partner concentration 90 nM)
Procedure, shortened: as §1

[3] = tested on: PPARg homodimer (NR concentration 180 nM)
Procedure, shortened: as §1

[4] = tested on: PXR:RXRa (NR concentration 270 nM, RXRa partner concentration 90 nM)
Procedure, shortened: as §1

[5] = tested on: PXR homodimer (NR concentration 270 nM)
Procedure, shortened: as §1

[6] = tested on: RARa:RXR (NR concentration 270 nM, RXRa partner concentration 90 nM)
Procedure, shortened: as §1

[7] = tested on: RARa homodimer (NR concentration 270 nM)
Procedure, shortened: as §1

[8] = tested on: RARb:RXRa (NR concentration 270 nM, RXRa partner concentration 90 nM)
Procedure, shortened: as §1

[9] = tested on: RARb homodimer (NR concentration 270 nM)
Procedure, shortened: as §1

[10] = tested on: RARg:RXRa (NR concentration 270 nM, RXRa partner concentration 90 nM)
Procedure, shortened: as §1

[11] = tested on: RARg homodimer (NR concentration 270 nM)
Procedure, shortened: as §1

[12] = tested on: RXRa DBDmut IVT, anti-RXR (DBD mutation: RXRa K156A/R161A, NR concentration 90 nM)
Procedure, shortened: as §1

[13] = tested on: RXRa homodimer (NR concentration 180 nM)
Procedure, shortened: as §1

[14] = tested on: THRa:RXRa (NR concentration 90 nM, RXRa partner concentration 90 nM)
Procedure, shortened: as §1

[15] = tested on: THRa homodimer (NR concentration 90 nM)
Procedure, shortened: as §1

[16] = tested on: VDR:RXRa (NR concentration 270 nM, RXRa partner concentration 90 nM)
Procedure, shortened: as §1

[17] = tested on: VDR homodimer (NR concentration 270 nM)
Procedure, shortened: as §1

| Sequence | PBM binding z-score [1] | PBM binding z-score [2] | PBM binding z-score [3] | PBM binding z-score [4] | PBM binding z-score [5] | PBM binding z-score [6] | PBM binding z-score [7] | PBM binding z-score [8] | PBM binding z-score [9] | PBM binding z-score [10] | PBM binding z-score [11] | PBM binding z-score [12] | PBM binding z-score [13] | PBM binding z-score [14] | PBM binding z-score [15] | PBM binding z-score [16] | PBM binding z-score [17] |
| --- | --- | --- | --- | --- | --- | --- | --- | --- | --- | --- | --- | --- | --- | --- | --- | --- | --- |
| CAGAGTAGGTTACGAGGGGGCATTCAGTGCGAAT | 5.73 | 5.83 | 1.94 | 4.86 | 6.24 | 2.83 | 1.21 | 2.45 | 2.26 | 3.13 | 2.84 | 1.78 | 2.2 | 3.68 | 1.15 | 5.33 | 4.2 |
| CCGAGTAGGTTACGAGGGGACATTCAGTGCGAAT | 4.84 | 4.14 | 1.04 | 2.82 | 2.23 | 0.995 | 0.101 | 1.42 | 1.22 | 1.25 | 1.25 | 0.594 | 0.907 | 4.11 | 0.165 | – | 1.46 |
| CCGAGTAGGTTACGACGGGGCATTCAGTGCGAAT | 3.85 | 3.21 | 0.811 | 1.68 | 0.127 | 1.17 | -0.209 | 1.23 | 0.791 | 0.882 | 0.746 | -0.202 | 0.769 | 2 | -0.61 | – | 0.32 |
| TCGAGTAGATTACGGGGGCATTCAGGGATGAAGA | 2.06 | 2.81 | 0.745 | 2.52 | 1.38 | 2.08 | 0.218 | 1.37 | 1.26 | 1.41 | 0.834 | 1.65 | 1.35 | 3.66 | 0.874 | – | 3.02 |
| TCGAGTATGTTACGGGGGCATTCAGGGATGAAGA | 2.87 | 3.97 | 0.827 | 2.87 | 1.12 | 2.43 | 0.107 | 2.01 | 1.62 | 2.19 | 1.29 | 2.11 | 1.67 | 3.98 | 1.12 | – | 3.01 |
| CTATGTAGGCTAAGGGGGTCATTCAGTTTGAAAG | 5.39 | 5.71 | 1.72 | 5.12 | 8.71 | 5.12 | 0.465 | 2.69 | 3.39 | 4.23 | 2.53 | 1.96 | 4.7 | 3.45 | 1.51 | – | 4.02 |
| CCATGTAGGTTAAGGGGGTCATTCAGTTTGAAAG | 5.55 | 6.99 | 4.47 | 5.83 | 12.1 | 5.82 | 2.79 | 3.46 | 4.05 | 5.03 | 3.85 | 2.37 | 5.74 | 3.87 | 2.67 | – | 6.01 |
| CTAGGTAGGTTAAGGGGGTCATTCAGTTTGAAAG | 5.01 | 5.61 | 2.95 | 5.85 | 11.1 | 5.43 | 1.74 | 3.26 | 3.87 | 4.95 | 3.79 | 1.97 | 5.77 | 3.78 | 2.19 | – | 5.84 |
| CTATGTAGGTTAAGGGGTTCATTCAGTTTGAAAG | 6.98 | 6.85 | 1.79 | 5.14 | 12.3 | 3.12 | 1.25 | 1.82 | 1.75 | 1.88 | 1.04 | 2.79 | 2.55 | 1.92 | 0.473 | – | 7.01 |
